{"source": "the supplement of paper PMC6411743", "target": "T1, FARSB (UniProt Q9NSD9)", "T1 sequence (whole entry)": "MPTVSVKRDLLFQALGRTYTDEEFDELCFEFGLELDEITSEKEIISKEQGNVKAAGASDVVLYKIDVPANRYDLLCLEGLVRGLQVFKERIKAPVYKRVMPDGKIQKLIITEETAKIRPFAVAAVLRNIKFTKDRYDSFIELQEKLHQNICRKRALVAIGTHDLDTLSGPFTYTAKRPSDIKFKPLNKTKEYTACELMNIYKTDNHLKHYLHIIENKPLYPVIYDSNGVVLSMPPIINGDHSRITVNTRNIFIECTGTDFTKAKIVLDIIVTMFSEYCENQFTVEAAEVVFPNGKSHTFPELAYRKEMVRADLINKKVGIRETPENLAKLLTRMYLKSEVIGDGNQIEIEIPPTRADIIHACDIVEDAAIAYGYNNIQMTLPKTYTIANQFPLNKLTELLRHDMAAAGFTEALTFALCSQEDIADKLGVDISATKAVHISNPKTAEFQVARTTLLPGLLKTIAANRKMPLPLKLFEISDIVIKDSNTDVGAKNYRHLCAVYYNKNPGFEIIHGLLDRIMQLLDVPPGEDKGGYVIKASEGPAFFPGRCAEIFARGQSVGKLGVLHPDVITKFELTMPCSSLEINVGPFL", "assay": "NP40-soluble protein abundance relative to vehicle (solubility fold change) (ratio); higher = more soluble protein in presence of GTP", "method": "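Solubility proteome profiling in Jurkat crude lysate. Lysate was treated with Mg-GTP (0.1-10 mM) for 10 min at room temperature and 3 min at 37 °C, then solubilised with 0.8% NP40 and benzonase, followed by ultracentrifugation. Proteins were quantified by TMT10 LC-MS/MS; the value is the NP40-soluble abundance relative to the NP40-processed vehicle, from 3 independent experiments.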", "note": "± gives the standard deviation of the averaged measurements. About 5,400 targets were measured; listed, in parts, are those with the largest changes and a random draw of the rest."}
{"smiles": "Nc1nc2c(ncn2[C@@H]2O[C@H](COP(=O)(O)OP(=O)(O)OP(=O)(O)O)[C@@H](O)[C@H]2O)c(=O)[nH]1", "note": "[guanosine triphosphate]", "values": [{"measurement": "NP40-soluble protein abundance", "setting": "concentration: 0.1mM", "value": "1.05 ± 0.043"}, {"measurement": "NP40-soluble protein abundance", "setting": "concentration: 0.5mM", "value": "1.06 ± 0.074"}, {"measurement": "NP40-soluble protein abundance", "setting": "concentration: 1mM", "value": "0.933 ± 0.035"}, {"measurement": "NP40-soluble protein abundance", "setting": "concentration: 2mM", "value": "0.944 ± 0.091"}, {"measurement": "NP40-soluble protein abundance", "setting": "concentration: 4mM", "value": "0.954 ± 0.064"}, {"measurement": "NP40-soluble protein abundance", "setting": "concentration: 6mM", "value": "0.925 ± 0.059"}, {"measurement": "NP40-soluble protein abundance", "setting": "concentration: 8mM", "value": "0.875 ± 0.012"}, {"measurement": "NP40-soluble protein abundance", "setting": "concentration: 10mM", "value": "0.844 ± 0.057"}]}
